Structures can show the parent of a compound that is named as a salt.

These results are taken from the supplement of paper PMC8975748.

The test system of the assay is Saccharomyces cerevisiae BY4741 SeMeCo community. The assay is described as follows: z-score of subpopulation abundance vs DMSO median, subpopulation auxotrophic for HM; higher = larger share of this subpopulation than in DMSO controls. To be noted: 10 µM; 24 h; SM minimal medium; subpopulation (auxotrophy): HM. As to the method: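 Fluorescent four-plasmid SeMeCo (self-establishing metabolically cooperating S. cerevisiae BY4741 community; plasmids pH-mRuby2, pL-mWasabi, pU-eCFP, pM-TagRFP657) was grown 24 h in minimal SM medium with each Selleck FDA-approved drug at 10 µM in 384-well plates. Cells were fixed and imaged by high-content confocal microscopy. For each auxotrophic subpopulation (and the prototroph), a z-score gives the deviation from the DMSO vehicle-control population median.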
Take `O=[N+]([O-])C(Br)(CO)CO` [Bronopol]: the “z-score of subpopulation abundance” value is -0.03. To `CC[C@@]1(O)C(=O)OCc2c1cc1n(c2=O)Cc2cc3ccccc3nc2-1` [Camptothecin] belongs 0.23; to `C=C(C)[C@H]1Cc2c(ccc3c2O[C@@H]2COc4cc(OC)c(OC)cc4[C@@H]2C3=O)O1` [Rotenone (Barbasco)], 0.89. To `CC(C)N(CCC(C(N)=O)(c1ccccc1)c1ccccn1)C(C)C` (centres undefined) [Disopyramide] belongs 0.08; to `O=c1cccc2n1C[C@@H]1CNC[C@H]2C1` [Cytisine], 0.02; to `CC(=O)O[C@H]1C[C@@H]2CC[C@@H]3[C@H](CC[C@@]4(C)[C@H]3C[C@H]([N+]3(C)CCCCC3)[C@@H]4OC(C)=O)[C@@]2(C)C[C@@H]1[N+]1(C)CCCCC1` [Pancuronium dibromide], -1.06. Turning to `COc1ccc2c3c([nH]c2c1)C(C)=NCC3` [Harmaline], the “z-score of subpopulation abundance” value is 3.18. Then `CN(C)[C@@H]1C(=O)C(C(N)=O)=C(O)[C@@]2(O)C(=O)C3=C(O)c4c(O)cccc4[C@@](C)(O)[C@H]3C[C@@H]12` [Tetracycline HCl], with 0.72; and `O=C(O[C@H]1C[C@H]2CC[C@@H](C1)[N+]21CCCC1)C(O)(c1ccccc1)c1ccccc1` [Trospium chloride], with 0.4; and `C[C@@H]1CC[C@H]2[C@@H](C)C(=O)O[C@@H]3O[C@@]4(C)CC[C@@H]1[C@]32OO4` [Artemisinin], with -2.41. To `C=C[C@H]1CN2CC[C@H]1C[C@H]2[C@H](O)c1ccnc2ccccc12` [Cinchonidine] belongs -0.43. Then `CCN(C)C(=O)Oc1cccc([C@H](C)N(C)C)c1` [Rivastigmine], with -0.34; and `C[N+](C)(C)CCCCCCCCCC[N+](C)(C)C` [Decamethonium Bromide], with -0.42; and `NCC(O)c1ccc(O)cc1` (racemic) [(+,-)-Octopamine HCl], with -0.78.

Turning to `CCN1CC2(OC(=O)c3ccccc3NC(C)=O)CCC(OC)C34C1C(CC23)C1(O)CC(OC)C2CC4C1(O)C2OC` (centres undefined) [Lappaconitine], the “z-score of subpopulation abundance” value was -0.28. Then `COc1ccc2c(c1)[C@]13CCCC[C@@H]1[C@H](C2)N(C)CC3` [Dextromethorphan hydrobromide hydrate], with 0.71; and `C#C[C@]1(O)C=C[C@H]2[C@@H]3CCC4=CC(=O)CC[C@@H]4[C@H]3CC[C@@]21CC` [Gestodene], with 0.34; and `CN1[C@@H]2C[C@@H](OC(=O)[C@H](CO)c3ccccc3)C[C@H]1[C@@H]1O[C@@H]12` [Scopolamine HBr], with -0.93. To `C=CCN1C[C@H](C(=O)N(CCCN(C)C)C(=O)NCC)C[C@@H]2c3cccc4[nH]cc(c34)C[C@H]21` [Cabergoline] belongs -0.83; to `O=C(O[C@H]1C[N+]2(CCCOc3ccccc3)CCC1CC2)C(O)(c1cccs1)c1cccs1` [Aclidinium Bromide], -0.01.

Take `CN1C(=O)COc2c(C(=O)NC3CN4CCC3CC4)cc(Cl)cc21` (centres undefined) [Azasetron HCl]: the “z-score of subpopulation abundance” value was 0.88. To `COc1ccc(C=O)cc1` [p-Anisaldehyde] belongs -0.95; to `COC(=O)C1=CCCN(C)C1` [Arecoline HBr], 0.08. Then `CN1c2ccccc2C(NCCCCCCC(=O)O)c2ccc(Cl)cc2S1(=O)=O` (centres undefined) [Tianeptine sodium], with -0.51; and `CN[C@@H]1[C@@H](O)[C@@H](O[C@@H]2[C@@H](O)[C@H](O[C@H]3O[C@H](CN)CC[C@H]3N)[C@@H](N)C[C@H]2N)OC[C@]1(C)O.CN[C@@H]1[C@@H](O)[C@@H](O[C@@H]2[C@@H](O)[C@H](O[C@H]3O[C@H]([C@@H](C)N)CC[C@H]3N)[C@@H](N)C[C@H]2N)OC[C@]1(C)O.CN[C@@H]1[C@@H](O)[C@@H](O[C@@H]2[C@@H](O)[C@H](O[C@H]3O[C@H]([C@@H](C)NC)CC[C@H]3N)[C@@H](N)C[C@H]2N)OC[C@]1(C)O` [Gentamicin Sulfate], with -0.24; and `CN1[C@@H]2C[C@@H](OC(=O)[C@H](CO)c3ccccc3)C[C@H]1[C@@H]1O[C@@H]12` [Scopolamine HBr trihydrate], with -1.19. Consider `CC1(C)SC2C(N)C(=O)N2C1C(=O)O` (centres undefined) [6-Aminopenicillanic acid], for which the “z-score of subpopulation abundance” value was determined as 0.18. Then `CN[C@@H]1[C@@H](O)[C@@H](O[C@@H]2[C@@H](O)[C@H](O[C@H]3O[C@H]([C@@H](C)O)[C@@H](O)[C@H](O)[C@H]3N)[C@@H](N)C[C@H]2N)OC[C@]1(C)O` [Geneticin (G418 Sulfate)], with -0.26; and `CC[N+](C)(CC)CCOC(=O)C(O)(c1ccccc1)c1ccccc1` [Methylbenactyzine Bromide], with 0.02.

Turning to `Oc1cc(Cl)ccc1Oc1ccc(Cl)cc1Cl` [Triclosan], the “z-score of subpopulation abundance” value is -1.82.

On to `CC(C)(O)C(Cl)(Cl)Cl` [Chlorobutanol], for which the “z-score of subpopulation abundance” value was -0.53.

As to `N#Cc1nn(-c2c(Cl)cc(C(F)(F)F)cc2Cl)c(N)c1[S+]([O-])C(F)(F)F` (centres undefined) [Fipronil], the “z-score of subpopulation abundance” value is -0.23. `Nc1ccncc1` [4-Aminopyridine]: the “z-score of subpopulation abundance” value is 0.26.

`CNC1CC(N)C(O)C(OC2OC(CO)C(O)C3OC4(OC(C(N)CO)C(O)C(O)C4O)OC23)C1O` (centres undefined) [Hygromycin B]: the “z-score of subpopulation abundance” value is -1.16.
